{"source": "PubChem BioAssay AID720697", "about": "(Broad Institute, 2013)", "note": "Results with a measured potency or affinity are listed apart. Records with an inconclusive call do not appear. Active and inactive are the calls of the source.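 How the source made its calls: active means signal loss with fitted half-maximal concentration at or below twice the top valid tested dose in every test run; inconclusive means runs disagree, flat 30 to 70% signal loss, or poor fit; inactive means all runs flat, opposite direction, or potency beyond limit.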"}
{"experiment": "general mammalian cell viability loss – inhibitor set, cherry-pick, set 2, cytotoxicity control for miR-122 modulator project, dose response (AID 720697);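 further: 0% = median of neutral control wells and -100% = MG132 positive control wells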", "conditions": "HEK293T viability, CellTiter-Glo luminescence, 48 h; series mostly up to 26 µM"}
{"smiles": "O=C(Nc1ccccc1)N1C[C@@H]2[C@H](c3ccccc31)[C@H](CO)N2C(=O)c1ccncc1", "outcome": "inactive"}
{"smiles": "COC(=O)C[C@@H]1CC[C@@H]2[C@@H](COc3ccc(NS(=O)(=O)c4ccccc4F)cc3C(=O)N2C)O1", "outcome": "inactive"}
{"smiles": "CCOc1cc(C(=O)NC(C)COC)cc(OCC)c1OCC", "note": "(stereo unspecified)", "outcome": "inactive"}
{"smiles": "C/C=C/c1ccc([C@H]2[C@@H](CO)N[C@@H]2CN(CC(C)C)C(=O)c2ccccn2)cc1", "outcome": "inactive"}
{"smiles": "COc1ccc(CCNC(=O)c2c(C)cc(=O)oc2C)cc1OC", "outcome": "inactive"}
{"smiles": "CC(C)Oc1ccc(C(CCN)C2CCCCC2)cc1", "note": "(stereo unspecified)", "outcome": "inactive"}
{"smiles": "CNC(=O)C[C@H]1CC[C@H]2[C@@H](COc3ccc(NC(=O)c4cccc(OC)c4)cc3C(=O)N2C)O1", "outcome": "inactive"}
{"smiles": "COc1cccc(CNC(=O)C[C@@H]2CC[C@H]3[C@H](COc4ccc(NC(C)=O)cc4C(=O)N3C)O2)c1", "outcome": "inactive"}
{"smiles": "C[C@H](CO)N1C[C@H](C)[C@H](CN(C)S(=O)(=O)c2cccc(F)c2)Oc2ncc(C#CC3CCCCC3)cc2C1=O", "outcome": "inactive"}
{"smiles": "COc1cccc(NC(=O)C[C@@H]2CC[C@@H]3[C@@H](COc4ccc(NS(=O)(=O)c5cccc(F)c5)cc4C(=O)N3C)O2)c1", "outcome": "inactive"}
{"smiles": "CNC(=O)c1nc(C)n(-c2cc(Cl)cc(Cl)c2)n1", "activity change, negative = cytotoxicity": "4.99% [at 6 µM] (inactive)"}
{"smiles": "CCN(C[C@@H]1[C@@H](c2ccccc2)[C@@H](CO)N1C(=O)COC)S(C)(=O)=O", "outcome": "inactive"}
{"smiles": "CN1C(=O)c2cc(NC(=O)c3cccc(F)c3)ccc2OC[C@@H]2O[C@@H](CC(=O)Nc3ccccc3)CC[C@@H]21", "outcome": "inactive"}
{"smiles": "COc1ccc(C(C#N)Nc2ccc(C)cc2)cc1", "note": "(stereo unspecified)", "outcome": "inactive"}
{"smiles": "CCC(=O)N(C)C[C@H]1Oc2cc(C#CC3CCCCC3)ccc2S(=O)(=O)N([C@@H](C)CO)C[C@H]1C", "outcome": "inactive"}
{"smiles": "C/C=C/c1ccc([C@@H]2[C@@H](CO)N(C(=O)Cc3cccnc3)[C@H]2CNC(C)=O)cc1", "outcome": "inactive"}
{"smiles": "CC(C)(C)c1ccc(S(=O)(=O)NCCc2ccncc2)cc1", "outcome": "inactive"}
{"smiles": "CN1C(=O)c2cc(NC(=O)c3ccc(C(F)(F)F)cc3)ccc2OC[C@H]2O[C@H](CC(=O)O)CC[C@@H]21", "outcome": "inactive"}
{"smiles": "C[C@@H]1CN([C@@H](C)CO)S(=O)(=O)c2ccc(C3=CCCCC3)cc2O[C@@H]1CN(C)C(=O)Cc1ccncc1", "outcome": "inactive"}
{"smiles": "CNC(=O)C[C@H]1CC[C@@H]2[C@H](COc3ccc(NC(=O)c4ccc(OC)cc4)cc3C(=O)N2C)O1", "outcome": "inactive"}
{"smiles": "COc1ccc(CNC(=O)C[C@H]2CC[C@H]3[C@H](COc4ccc(NC(=O)C(C)C)cc4C(=O)N3C)O2)cc1", "outcome": "inactive"}
{"smiles": "C/C=C/c1ccc([C@@H]2[C@@H](CO)N(S(C)(=O)=O)[C@H]2CN(C)C(=O)CC)cc1", "outcome": "inactive"}
{"smiles": "O=C(Nc1ccccc1F)N1[C@H](CO)[C@@H]2c3ccccc3NC[C@@H]21", "outcome": "inactive"}
{"smiles": "CCCNC(=O)C[C@@H]1CC[C@H]2[C@H](COc3ccc(NC(=O)c4ccc(C(F)(F)F)cc4)cc3C(=O)N2C)O1", "outcome": "inactive"}
{"smiles": "CC(C)C(=O)Nc1ccc2c(c1)C(=O)N(C)[C@@H]1CC[C@H](CC(=O)NCc3cccc(F)c3)O[C@H]1CO2", "outcome": "inactive"}
{"smiles": "CCCNC(=O)C[C@@H]1CC[C@@H]2[C@@H](COc3ccc(NS(=O)(=O)c4ccccc4C)cc3C(=O)N2C)O1", "outcome": "inactive"}
{"smiles": "COC(=O)C[C@@H]1CC[C@@H]2[C@@H](COc3ccc(NC(=O)c4cscn4)cc3C(=O)N2C)O1", "outcome": "inactive"}
{"smiles": "CCOc1ccc(NC(=S)N(CCCN2CCCC2)Cc2cccn2Cc2ccc(Cl)cc2)cc1", "outcome": "inactive"}
{"smiles": "CC(C)OCCCNC(=O)c1ccncc1", "outcome": "inactive"}
{"smiles": "O=C(c1ccc(CNc2c(NC3CCCCC3)c(=O)c2=O)cc1)N1CCc2ccccc21", "outcome": "inactive"}
{"smiles": "Cc1ccc(-c2ccc3c(c2)O[C@H](CN(C)C(=O)CC2CC2)[C@H](C)CN([C@H](C)CO)S3(=O)=O)cc1", "outcome": "inactive"}
{"smiles": "O=C(CN1CCOCC1)NC[C@@H]1N[C@@H](CO)[C@@H]1c1ccc(-c2ccccc2)cc1", "outcome": "inactive"}
{"smiles": "COCC(=O)N(C)C[C@H]1Oc2cc(C#Cc3cccnc3)ccc2S(=O)(=O)N([C@@H](C)CO)C[C@@H]1C", "outcome": "inactive"}
{"smiles": "Nc1ccc(Oc2ccc(Br)cc2)cc1", "outcome": "inactive"}
{"smiles": "CC(C)C(=O)Nc1ccc2c(c1)C(=O)N(C)[C@H]1CC[C@H](CC(=O)Nc3cccc(F)c3)O[C@@H]1CO2", "outcome": "inactive"}
{"smiles": "COc1ccc(S(=O)(=O)N(C)C[C@@H]2Oc3cc(-c4cccc(F)c4)ccc3S(=O)(=O)N([C@H](C)CO)C[C@H]2C)cc1", "outcome": "inactive"}
